Where “and” joins values, the source holds several entries; their conditions need not be identical. Equal entries are not always repeated. This is part of a sample that, as a whole, favours compounds with a hit. Of some 83,000 tested, about 20% had one in any assay.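 Single-dose data. Exposure time 48 hours. Values below 10 considered active.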 Calls of active or inactive are those of the source.
Assays:
Assay in all cases: NCI-60 one-dose screen, 48 h (100 = growth as untreated, 0 = no growth, -100 = all killed)
SN12C renal = conditions: 10 µM unless noted
TK-10 renal = test system: TK-10 renal
ACHN renal = conditions: 10 µM unless noted
CAKI-1 renal = conditions: 10 µM unless noted
A498 renal = conditions: 10 µM unless noted
HL-60(TB) leukemia = conditions: 10 µM unless noted
CCRF-CEM leukemia = conditions: 10 µM unless noted
MOLT-4 leukemia = conditions: 10 µM unless noted
UO-31 renal = conditions: 10 µM unless noted
SR leukemia = conditions: 10 µM unless noted

SMILES | growth (SN12C renal) | growth (TK-10 renal; 10 µM) | growth (ACHN renal) | growth (CAKI-1 renal) | growth (A498 renal) | growth (HL-60(TB) leukemia) | growth (CCRF-CEM leukemia) | growth (MOLT-4 leukemia) | growth (UO-31 renal) | growth (SR leukemia) | growth (TK-10 renal; 100 µM)
Cc1ccc(C(=O)OC(C(=O)O)C(OC(=O)c2ccc(C)cc2)C(=O)O)cc1 (stereo not given) (tested in a mixture with another compound) | 38.5% (inactive) | 93.2% (inactive) | 66% (inactive) | 50.7% (inactive) | 77.7% (inactive) | 23.5% (inactive) | 23% (inactive) | 35.9% (inactive) | – | – | –
CCC1(O)CC(OC2CC(N(C)C)C(OC3CC4OC5CC(=O)C(C)OC5OC4C(C)O3)C(C)O2)c2c(cc3c(c2O)C(=O)c2c(O)ccc(O)c2C3=O)C1C(=O)OC (stereo not given) | 13.4% (inactive) | -28.7% (active) | -17.6% (active) | -15.4% (active) | -71.4% (active) | -41.6% (active) | -31.2% (active) | -9.49% (active) | -39.6% (active) | -6.58% (active) | –
COc1cccc2c1cc([N+](=O)[O-])c1c(C(=O)O)cc3c(c12)OCO3 | 65.1% (inactive) and 113% (inactive) | 30.8% (inactive) and 99.6% (inactive) | 39.1% (inactive) and 96.1% (inactive) | 9.19% (active) and 88% (inactive) | 87.2% (inactive) and 107% (inactive) | 41.6% (inactive) and 79.4% (inactive) | 45.8% (inactive) and 77.6% (inactive) | 35.7% (inactive) and 95.9% (inactive) | 76.5% (inactive) and 87.8% (inactive) | 28.1% (inactive) and 76.3% (inactive) | -10.4% (active) and -42.6% (active)
O=C1c2ccccc2C(=O)C(Cl)C1Cl (stereo not given) | 71.4% (inactive) | -97.4% (active) | -100% (active) | 64.5% (inactive) | 133% (inactive) | -24.2% (active) | -20.8% (active) | -8.44% (active) | -98.5% (active) | 35.6% (inactive) | –
CCC(=O)OC1CCn2c1nc1c2C(=O)C(C)=C(N2CC2)C1=O (stereo not given) | -43.9% (active) | -5.86% (active) | -25.3% (active) | -8.28% (active) | -77.6% (active) | 10.4% (inactive) | 70.4% (inactive) | 70.5% (inactive) | -9.18% (active) | 1.48% (active) | –
CC1CCC2(NC1)OC1CC3C4CCC5CC(OC6OC(CO)C(OC7OC(CO)C(O)C(OC8OCC(O)C(O)C8O)C7OC7OC(CO)C(O)C(O)C7O)C(O)C6O)CCC5(C)C4CCC3(C)C1C2C (stereo not given) | – | – | – | – | – | – | – | – | – | – | -97.4% (active) and -87.3% (active)
CC1=C2C(=O)[C@H]3[C@@H](CC=C4C[C@@H](O)CC[C@@]43C)[C@@H]2CC[C@]12O[C@@H]1C[C@H](C)CN[C@H]1[C@H]2C | 102% (inactive) | 108% (inactive) | 108% (inactive) | 103% (inactive) | 103% (inactive) | 115% (inactive) | 89.5% (inactive) | 96.9% (inactive) | 72.6% (inactive) | 95.2% (inactive) | –
CO[C@H](/C(C)=C/C=C/C(C)=C/c1coc(C)n1)[C@H](C)[C@H]1C[C@@H](O)[C@@]2(C)O[C@H]2/C=C/[C@@H](C)[C@@H]2C[C@@H](CC(=O)O2)C[C@H]2O[C@@H]2C(=O)O1 | 48.7% (inactive) | 37.2% (inactive) | -10.3% (active) | 15% (inactive) | 26.1% (inactive) | -36.9% (active) | -3.89% (active) | 9.7% (active) | 20.7% (inactive) | -4.11% (active) | –

Source: PubChem BioAssay (NCI)
